The values below come from PubChem BioAssay (EPA / NIEHS).

Read-out in assay [1]: Matrix Metallopeptidase 9 (MMP9), MMP9 (gene 4318)
As to the kind of experiment: BSK_BE3C_MMP9: BioMAP Diversity Plus: BE3C Assay for Matrix Metallopeptidase 9 (MMP9) Biomarker Activity (AID 2284283). The settings on record: primary human bronchial epithelial cells. Put shortly:
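Human primary bronchial epithelial cells exposed 24 h to compound. MMP9 quantified by ELISA. SRB total-protein staining of parallel cultures assesses cytotoxicity. Positive-direction fit relative to DMSO.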

Read-out in assay [2]: Plasminogen activator inhibitor-1 (PAI1), SERPINE1 (gene 5054)
As to the kind of experiment: BSK_CASM3C_PAI1: BioMAP Diversity Plus: CASM3C Assay for Plasminogen activator inhibitor-1 (PAI1) Biomarker Activity (AID 2284284).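 Further: PAI-1 protein level measured by ELISA 24 h after dosing.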 As to conditions: primary human coronary artery smooth muscle cells.

Read-out in assay [3]: Monocyte Chemoattractant Protein-1 (MCP1), CCL2 (gene 6347)
Put plainly: BSK_hDFCGF_MCP1: BioMAP Diversity Plus: hDFCGF Assay for Monocyte Chemoattractant Protein-1 (MCP1) Biomarker Activity (AID 2284285). The settings on record: primary human foreskin fibroblasts. In outline: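 Human foreskin fibroblasts (hDFCGF system) were exposed to compound and secreted MCP-1 was measured by ELISA after 24 hours. Activity was fitted relative to DMSO. Cytotoxicity was checked by SRB total-protein staining in parallel cultures.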

Read-out in the next assay: CD40, CD40 (gene 958)
Put plainly: BSK_IMphg_CD40: BioMAP Diversity Plus: IMphg Assay for CD40 Biomarker Activity (AID 2284288). The settings on record: primary human endothelial cells with macrophages. Put shortly: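 Venular endothelial cells co-cultured with macrophages (human primary), CD40 measured by ELISA 24 h after dosing. Positive-direction fit vs DMSO baseline; cytotoxicity tracked by SRB total-protein staining in parallel cultures.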

Read-out in assay [4]: TIMP metallopeptidase inhibitor 2 (TIMP2), TIMP2 (gene 7077)
As to the kind of experiment: BSK_hDFCGF_TIMP2: BioMAP Diversity Plus: hDFCGF Assay for TIMP metallopeptidase inhibitor 2 (TIMP2) Biomarker Activity (AID 2284289). The settings on record: primary human foreskin fibroblasts. In outline: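 Primary human foreskin fibroblasts in the hDFCGF system, dosed for 24 h; TIMP-2 level measured by ELISA, fitted in the positive direction against DMSO; cytotoxicity checked in parallel by sulforhodamine B total protein staining.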

Read-out in assay [5]: Interleukin-1 alpha (IL1a), IL1A (gene 3552)
Put plainly: BSK_IMphg_IL1a: BioMAP Diversity Plus: IMphg Assay for Interleukin-1 alpha (IL1a) Biomarker Activity (AID 2284290). As to conditions: primary human endothelial cells with macrophages. Put shortly:
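Human venular endothelial cells co-cultured with macrophages, IMphg system. IL-1α is measured by ELISA 24 h after dosing and fitted in the positive direction against DMSO. Cytotoxicity is assessed by SRB staining of parallel cultures.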

Read-out in assay [6]: E-selectin (Homo sapiens) (UniProt P16581)
As to the kind of experiment: BSK_IMphg_ESelectin: BioMAP Diversity Plus: IMphg Assay for Eselectin Biomarker Activity (AID 2284291). As to conditions: primary human endothelial cells with macrophages. In outline:
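Human venular endothelial cell–macrophage co-culture, E-selectin measured by ELISA 24 h after chemical dosing. Signal fitted in the positive direction against DMSO as negative control and baseline.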

A short description of assay [7]: BSK_IMphg_SRB: Viability Assessment in the BioMAP Diversity Plus: IMphg Assay (AID 2284292).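 Further: measured one day after compound addition.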 The settings on record: primary human endothelial cells with macrophages. Put shortly: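 Human venular endothelial cells with macrophages, 24 h after chemical dosing; total protein by 0.1% SRB staining after 10% TCA fixation, read at 560 nm. Positive-direction fitting versus DMSO baseline.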

Read-out in assay [8]: Macrophage colony-stimulating factor (MCSF), CSF1 (gene 1435)
Put plainly: BSK_IMphg_MCSF: BioMAP Diversity Plus: IMphg Assay for Macrophage colony-stimulating factor (MCSF) Biomarker Activity (AID 2284293). The settings on record: primary human endothelial cells with macrophages. Put shortly:
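Co-culture of human venular endothelial cells and macrophages, 24 hours of chemical exposure. M-CSF quantified by ELISA, with parallel SRB total-protein staining for cytotoxicity; activity fitted relative to DMSO.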

Assay [9] can be described thus: BSK_IMphg_SRB.Mphg: Macrophage Viability Assessment in the BioMAP Diversity Plus: IMphg Assay (AID 2284295). As to conditions: primary human endothelial cells with macrophages. Put shortly:
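Venular endothelial cells co-cultured with macrophages, read 24 h after dosing. Total protein measured by 0.1% SRB staining after 10% TCA fixation, absorbance at 560 nm. Fitted in positive direction against DMSO baseline.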

Read-out in assay [10]: Thrombomodulin, THBD (gene 7056)
As to the kind of experiment: BSK_LPS_Thrombomodulin: BioMAP Diversity Plus: LPS Assay for Thrombomodulin Biomarker Activity (AID 2284296). The settings on record: primary human HUVEC with PBMC. Put shortly: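 Human umbilical vein endothelial cells co-cultured with PBMC and stimulated with LPS; cell-surface thrombomodulin measured by ELISA 24 hours after compound. Gain or loss versus DMSO; cytotoxicity checked by SRB staining in parallel cultures.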

Read-out in assay [11]: Interleukin-10 (IL10), IL10 (gene 3586)
Put plainly: BSK_IMphg_IL10: BioMAP Diversity Plus: IMphg Assay for Interleukin-10 (IL10) Biomarker Activity (AID 2284294). As to conditions: primary human endothelial cells with macrophages. In outline: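 Human venular endothelial cells cocultured with macrophages, dosed 24 h; IL-10 measured by ELISA, activity relative to DMSO. Cytotoxicity assessed in parallel cultures by sulforhodamine B total-protein staining.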

Read-out in assay [12]: Vascular cell adhesion molecule 1 (VCAM1), VCAM1 (gene 7412)
As to the kind of experiment: BSK_IMphg_VCAM1: BioMAP Diversity Plus: IMphg Assay for Vascular cell adhesion molecule 1 (VCAM1) Biomarker Activity (AID 2284286). The settings on record: primary human endothelial cells with macrophages. Put shortly:
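Human venular endothelial cells co-cultured with macrophages; VCAM-1 quantified by ELISA 24 h after dosing, fitted in the positive direction against DMSO. Cytotoxicity was checked in parallel cultures by SRB total-protein staining (0.1% SRB after 10% TCA fixation, 560 nm).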

Read-out in assay [13]: Intercellular Adhesion Molecule 1 (ICAM1), ICAM1 (gene 3383)
As to the kind of experiment: BSK_hDFCGF_ICAM1: BioMAP Diversity Plus: hDFCGF Assay for Intercellular Adhesion Molecule 1 (ICAM1) Biomarker Activity (AID 2284287). As to conditions: primary human foreskin fibroblasts. In outline: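 Primary human foreskin fibroblasts (hDFCGF system) dosed with chemical; ICAM-1 quantified by ELISA at 24 h relative to DMSO. Parallel SRB total-protein staining to assess overt cytotoxicity.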

A structure can be active in one record and inactive in another. Active and inactive are the calls of the source. How the source made its calls: active means hit-call score of the fitted dose curve at least 0.9, where 1 is the maximum; inactive means score below 0.9.

E-selectin (Homo sapiens), sequence (P16581 whole entry, looked up): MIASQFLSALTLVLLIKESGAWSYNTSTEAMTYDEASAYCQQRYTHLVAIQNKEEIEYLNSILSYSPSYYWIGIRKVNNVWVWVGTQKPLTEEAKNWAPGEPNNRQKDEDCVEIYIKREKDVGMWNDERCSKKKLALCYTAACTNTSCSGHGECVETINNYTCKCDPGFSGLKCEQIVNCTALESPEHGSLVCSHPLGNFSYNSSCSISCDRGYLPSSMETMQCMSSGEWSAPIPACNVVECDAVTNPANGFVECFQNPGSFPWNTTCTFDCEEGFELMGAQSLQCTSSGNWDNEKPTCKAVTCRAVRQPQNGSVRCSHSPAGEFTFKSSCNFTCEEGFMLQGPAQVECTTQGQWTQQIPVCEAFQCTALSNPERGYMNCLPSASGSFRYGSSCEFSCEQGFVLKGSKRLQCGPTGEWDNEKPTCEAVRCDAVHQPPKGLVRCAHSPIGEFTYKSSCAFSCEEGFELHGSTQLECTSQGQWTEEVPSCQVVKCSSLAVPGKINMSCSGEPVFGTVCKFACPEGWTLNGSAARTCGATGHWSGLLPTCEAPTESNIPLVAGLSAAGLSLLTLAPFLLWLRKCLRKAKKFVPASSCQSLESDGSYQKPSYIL

Take `FC(F)(F)C(F)(F)C(F)(F)C(F)(F)C(F)(F)C(F)(F)C(F)(F)C(F)(F)CCS`: the outcome in assay [1] is “inactive”; in assay [2], “inactive”; in assay [3] it was “inactive”; in the assay with CD40, CD40 (gene 958), “inactive”; in [4], “inactive”; in assay [5] it was “inactive”. For the same molecule, the result in assay [6], in assay [7], in assay [8], in assay [9] and in assay [10] was inactive. The figures for the half-maximal activity concentration (AC50) in assay [3] and in [4] were 1.2 µM (active) and 0.0245 µM (active), respectively.

As for `N=C(N)C(F)(F)C(F)(F)C(F)(F)C(F)(F)C(F)(F)C(F)(F)C(F)(F)F`, the outcome in [1] is “inactive”; in [2], “inactive”; in [3], “inactive”; with CD40, CD40 (gene 958), “inactive”; in assay [4], “inactive”; in assay [5], “inactive”. The result in [6], in assay [7], in assay [8], in assay [11], in [9] and in assay [10] was inactive. The AC50 is 43.8 µM (active) in [3], 30 µM (active) in assay [4] and 48.7 µM (active) in assay [10].

Take `O=P(O)(O)OCCC(F)(F)C(F)(F)C(F)(F)C(F)(F)C(F)(F)C(F)(F)F`: the outcome was “inactive” in [1]; “inactive” in [2]; “inactive” in assay [3]; “inactive” in [12]; “inactive” with CD40, CD40 (gene 958); “inactive” in assay [4]. The outcome in assay [5], in assay [6], in [7], in assay [8], in assay [11] and in [9] was inactive. For the same molecule, the outcome in assay [10] was inactive. Further, the AC50 in assay [6] was 5.46 µM (active).

For the molecule `FC(F)(F)C(F)(F)C(F)(F)C(F)(F)C(F)(F)C(F)(F)C(F)(F)Br`, the outcome in assay [1] is “inactive”; in assay [2], “inactive”; in [3], “inactive”; in assay [12] it was “inactive”; in assay [13] it was “inactive”; with CD40, CD40 (gene 958), “inactive”. Further, the result in assay [4], in assay [5], in assay [6], in assay [7], in assay [8] and in assay [9] was inactive. Besides, the result in assay [10] was inactive.

For the molecule `O=S(=O)(OCCOC(F)(F)F)C(F)(F)F`, the outcome in assay [1] was “inactive”; in assay [2], “inactive”; in assay [3] it was “inactive”; in [12] it was “inactive”; in the assay with CD40, CD40 (gene 958) it was “inactive”; in assay [4], “inactive”. In addition, the result in assay [5], in [6], in [7], in [8], in [11] and in assay [9] was inactive. Further, in assay [10], the outcome was inactive.

Consider `FC(F)(F)C(F)(F)C(F)(F)C(F)(F)C(F)(F)C(F)(F)CCS`, for which the outcome is “inactive” in [1]; “inactive” in assay [2]; “inactive” in [3]; “inactive” in assay [12]; “inactive” with CD40, CD40 (gene 958); “inactive” in assay [4]. Also, the result in assay [5], in assay [6], in [7], in assay [8], in [9] and in assay [10] was inactive. Also, the half-maximal activity concentration (AC50) in [9] is 2.57 µM (active).
